# About 22,000 (7.3%) of roughly 300,000 compounds were called active. Another 2% or so got no clear call; they are omitted. This excerpt belongs to a sample that is enriched for actives. Unmarked numbers belong to inactive results. No stated cut-off is given here; in the data, active means activity score below about -60%; inconclusive means mostly about -28% to -61%; inactive means positive scores.
# Assay: Activators via SNCA 5'UTR binding, MLPCN (AID 1814)
# Conditions: alpha-synuclein 5'UTR reporter, activators screen; stronger effect = lower value; tested at 7.5 µM
row,Structure (SMILES),activity score
1,CC1(C)CCSC(/C=C/c2ccccc2)=N1,-123% (active)
2,COc1cc2c(cc1/C=C1/NC(=O)N(c3ccccc3)C1=O)OCO2,-142% (active)
3,O=C(c1ccc(CSc2ccccc2)cc1)N1CCCCCC1,-99.5% (active)
4,CCOC(=O)c1ccc2c(c1)nc(C)n2CC,-141% (active)
5,O=C(NC(=S)Nc1ccccc1C(=O)O)c1ccc(-c2ccc(Br)cc2)o1,-123% (active)
6,O=C(N/N=C/c1cc2c(cc1Br)OCO2)C1COc2ccccc2O1 (configuration not stated),-96.1% (active)
7,Nc1ccc(N=Nc2ccccc2Cl)c(N)n1,-165% (active)
8,CCCC(=O)Nc1ccc2c(c1)nc1n2CCSC1,-94.7% (active)
9,CC(=O)Nc1ccc(NC(=O)COc2ccc(S(=O)(=O)NC(C)c3ccccc3)cc2)cc1 (configuration not stated),-147% (active)
10,COc1ccc(OCc2ccc(-c3nc4ccccc4c(=O)n3N)o2)cc1,-143% (active)
11,Cc1ccccc1Nc1nc(-c2cccnc2)cs1,-179% (active)
12,S=C(NCc1ccco1)Nc1ccc2c(c1)OCCO2,-105% (active)
13,CCNc1nc(-c2cc3ccccc3o2)cs1,-187% (active)
14,Cc1ccc(NC(=S)N2CCN(c3ncccn3)CC2)cc1C,-84.3% (active)
15,COc1cc(/C=C2/C(=O)ON=C2C)ccc1OCc1cccc(F)c1,-149% (active)
16,O=C(NC1CCCC1)c1cc(-c2ccccc2)on1,-324% (active)
17,Cc1cnc(NC(=O)c2ccc(Cl)nc2)s1,-97.1% (active)
18,Cc1ccc(NC(=O)c2csc3c2CCCC3)cc1,-158% (active)
19,CC(=O)Nc1ccc(-c2nc3ccccc3o2)cc1,-91.4% (active)
20,COc1ccccc1C1C2=C(COC2=O)Nc2cc3c(cc21)OCO3 (configuration not stated),98.1%
21,OCCCN1c2ccccc2Nc2nnc(-c3ccccc3)cc21,-189% (active)
22,O=C(c1ccccc1)c1ccc(OC(=O)N2CCCC2)cc1,-65.8% (active)
23,CCS(=O)(=O)N1Cc2ccccc2CC1C(=O)Nc1nc2ccc(F)cc2s1 (configuration not stated),-83.8% (active)
24,S=C(Nc1ccc2c(c1)OCO2)N1CCCC1,-93.7% (active)
25,Cc1cccc(-c2noc(-c3ccc(F)cc3)n2)c1,-101% (active)
26,CS(=O)(=O)Nc1ccc(C2=NN(S(C)(=O)=O)C(c3cccs3)C2)cc1 (configuration not stated),-69.5% (active)

row,Structure (SMILES),activity score
1,COc1cccc(/C(C)=N/Nc2ncc(Cl)cc2Cl)c1,-119% (active)
2,Cc1[nH]c(=O)c(C(=O)/C=C/c2ccccc2)c2c1CCCC2,-146% (active)
3,CN(C)S(=O)(=O)N1CCC(Oc2cccc(C(=O)NCCCC3CCCC3)c2)CC1,-70.6% (active)
4,CCCCCC(=O)Nc1ccc2oc(-c3ccncc3)nc2c1,-80.2% (active)
5,CN(c1cccc(NC(=O)Nc2ccc(Cl)cc2)c1)S(C)(=O)=O,-112% (active)
6,COc1cccc2cc(C(N)=O)/c(=N\NC(=O)c3ccccc3)oc12,-61.9% (active)
7,Cc1cc(NC(=O)CSc2nc3c(cc2C#N)CCCCC3)no1,-104% (active)
8,COc1cccc(/C=N/NC(=O)c2[nH]nc3c2CCc2ccccc2-3)c1O,76.4%
9,CC(=O)c1ccc(Oc2cc(C)nc(-n3nc(C)cc3C)n2)cc1,80.1%
10,CN1CCN(/N=C/c2ccc(-c3ccc([N+](=O)[O-])cc3)o2)CC1,-128% (active)
11,COc1ccc2c(c1)CCc1c(C(=O)N3CCCC3)noc1-2,-103% (active)
12,CCCC1(C(=O)OC)NC(c2ccco2)C2C(=O)N(C)C(=O)C21 (configuration not stated),27.8%
13,C/C(=C\c1ccco1)CN1CCC(N2CCC(C(=O)N3CCOCC3)CC2)CC1,-135% (active)
14,Cc1cccc(NC(=O)c2ccc3ccccc3n2)n1,-103% (active)
15,CC(=O)Nc1ccc(C(=O)/C=C/c2ccc[nH]2)cc1,-142% (active)
16,Cc1c(C(=O)NCC2CCCO2)sc2nc(-c3ccccc3)cn12 (configuration not stated),-102% (active)
17,Cc1ccc(-n2nc(C)c(/C=N/NC(=O)c3cccs3)c2Cl)cc1,-87.3% (active)
18,O=C(NCc1cccnc1)C(=O)Nc1nc(-c2ccccc2)cs1,-99% (active)
19,O=C(c1ccco1)N1CCN(C(=O)c2cc(-c3ccccc3F)no2)CC1,-156% (active)
20,CC(Cc1cccs1)NC(=O)c1cccc(Cl)c1 (configuration not stated),-95.5% (active)
21,O=[N+]([O-])c1ccc2c(c1)C(O)n1nc(-c3ccccc3)nc1S2 (configuration not stated),-63.3% (active)
22,CN1CCN(c2ccc(NC(=O)c3ccc4c(c3)OCCO4)cc2Cl)CC1,-66.8% (active)
23,Fc1ccc(-c2csc(-c3ccc(C4SCCS4)cc3)n2)cc1F,-125% (active)
24,Cc1csc(NC(=O)C2=COCCO2)n1,-132% (active)
25,O=C(NNC(=O)c1cc2c(s1)CCCC2)c1ccccc1,-80.5% (active)
26,C[C@@H]1C[C@@H]2O[C@H]2/C=C\C=C\C(=O)Cc2c(Cl)c(O)cc(O)c2C(=O)O1,-113% (active)

# Reference: PubChem BioAssay AID1814 (Broad Institute, 2009)
